Inconclusive results are not listed. Unmarked numbers belong to inactive results. Calls of active or inactive are those of the source. The call rests on the fitted dose curve.
The compounds below were run against 5-hydroxytryptamine receptor 2A (Homo sapiens) (UniProt P28223) (assay: 5-hydroxytryptamine receptor 2A (HTR2A) small molecule antagonists, cell-based qHTS assay (AID 1963586; further: nearly all actives have a fitted effect of over 45% in size; further: potency means the concentration at half of the fitted maximal effect)). Conditions: HTR2A-CHO cells, DOI-induced calcium flux, fluorescence; series mostly up to 61.5 µM; activity, negative = inhibition: at the top concentration.
Sequence of 5-hydroxytryptamine receptor 2A (Homo sapiens) (P28223 whole entry, looked up): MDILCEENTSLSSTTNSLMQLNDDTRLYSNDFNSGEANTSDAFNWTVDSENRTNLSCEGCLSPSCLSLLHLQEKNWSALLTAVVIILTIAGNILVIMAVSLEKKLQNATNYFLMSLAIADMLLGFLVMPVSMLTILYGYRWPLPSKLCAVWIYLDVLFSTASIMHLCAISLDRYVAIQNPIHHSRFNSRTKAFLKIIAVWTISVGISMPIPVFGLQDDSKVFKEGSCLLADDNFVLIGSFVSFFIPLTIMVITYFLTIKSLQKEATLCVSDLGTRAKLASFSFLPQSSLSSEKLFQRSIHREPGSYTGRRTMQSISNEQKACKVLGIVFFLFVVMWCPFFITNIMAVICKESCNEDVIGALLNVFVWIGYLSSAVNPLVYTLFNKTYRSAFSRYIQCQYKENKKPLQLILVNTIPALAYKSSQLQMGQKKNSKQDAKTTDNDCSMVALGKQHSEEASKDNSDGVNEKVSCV
How it was run: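 Antagonist-mode intracellular calcium assay: DOI (4 nM) added after 5 min compound pre-incubation at room temperature to dye-loaded HTR2A-CHO cells. Fluorescence followed for 3 min, sampled every second.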
In the case of `COc1ccc(C(=O)/C(Br)=C\C(=O)O)cc1`, the “activity, negative = inhibition” value was 0.576%. With `O=C(CCCCCCC(=O)Nc1ccccc1)NO` the “activity, negative = inhibition” value was 12.1% [at 28.5 µM]. With `O=c1[nH]c2ccccc2n1CCCN1CCN(C(c2ccccc2)c2ccccc2)CC1` the Potency was 5.2 nM (active). For `CCCC(=O)O[C@]1(C(=O)CCl)[C@@H](C)C[C@H]2[C@@H]3CCC4=CC(=O)C=C[C@]4(C)[C@@]3(F)C(=O)C[C@@]21C`, the “activity, negative = inhibition” value was 18.4% [at 28.5 µM]. With `Cc1cccc(O)c1N` the “activity, negative = inhibition” value was -7.18%. With `CCN(CC)c1ccc(C(=C2C=CC(=[N+](CC)CC)C=C2)c2cc(S(=O)(=O)O)ccc2S(=O)(=O)[O-])cc1` the “activity, negative = inhibition” value was 0.69% [at 28.5 µM]. In the case of `Cc1cc(O)c2c(c1)C(=O)c1cc(O)cc(O)c1C2=O`, the “activity, negative = inhibition” value was 1.86%. `O=c1cc(-c2ccc(O)cc2)oc2cc(O)cc(O)c12` was tested, and the Potency was “inactive”. `CC1=NN(c2cc(Cl)c(S(=O)(=O)O)cc2Cl)C(=O)C1N=Nc1ccc(S(=O)(=O)O)cc1` (stereo not given) was tested, and the “activity, negative = inhibition” value was -2.12%. `CN(C)CC/C=C1\c2ccccc2Sc2ccc(Cl)cc21` was tested, and the Potency was 72.9 nM (active). For `C(=C(c1ccccc1)c1ccccc1)c1ccccc1`, the “activity, negative = inhibition” value was -1.85%. For `NC(=O)C1(N2CCCCC2)CCN(CCCN2c3ccccc3CCc3ccc(Cl)cc32)CC1`, the Potency was 103 nM (active). `O=C1c2ccccc2C(=O)c2c(O)c(O)cc(O)c21` was tested, and the “activity, negative = inhibition” value was -7.92%. In the case of `CCOc1ccc2nc3cc(N)ccc3c(N)c2c1`, the “activity, negative = inhibition” value was 9.04% [at 28.5 µM]. For `CC1=NN(c2ccc(S(=O)(=O)O)cc2)C(=O)C1N=Nc1ccccc1` (stereo not given), the “activity, negative = inhibition” value was 1.48%. For `COc1cc([N+](=O)[O-])ccc1N`, the “activity, negative = inhibition” value was 3.79%. `Cc1c(C(=O)NN2CCCCC2)nn(-c2ccc(Cl)cc2Cl)c1-c1ccc(Cl)cc1` was tested, and the “activity, negative = inhibition” value was 4.01% [at 28.5 µM]. In the case of `CC(C)C(OC(=O)c1ccccc1)C(C)(C)COC(=O)c1ccccc1` (stereo not given), the “activity, negative = inhibition” value was -1.3%. `CN(C)C(=O)NC1(c2ccccc2)CCN(CCC[C@]2(c3ccc(Cl)c(Cl)c3)CCCN(C(=O)c3ccccc3)C2)CC1` showed an activity, negative = inhibition of 9.02% [at 12.7 µM]. In the case of `O=C1CCCCCN1SSN1CCCCCC1=O`, the “activity, negative = inhibition” value was 8.54%. In the case of `CC(COc1ccc(C(C)(C)C)cc1)OS(=O)OCCCl` (stereo not given), the “activity, negative = inhibition” value was 14.1%. `Cc1onc(-c2c(Cl)cccc2Cl)c1C(=O)N[C@@H]1C(=O)N2[C@@H]1SC(C)(C)[C@@H]2C(=O)O` was tested, and the “activity, negative = inhibition” value was 115% [at 28.5 µM]. In the case of `Cc1ccc(N/N=c2\c(=O)cc/c(=N\Nc3ccc(S(=O)(=O)O)cc3)c2=O)c(C)c1`, the “activity, negative = inhibition” value was -8.01%.

What follows are compounds tested against 5-hydroxytryptamine receptor 2A (Homo sapiens) (UniProt P28223) (assay: 5-hydroxytryptamine receptor 2A (HTR2A) small molecule agonists, cell-based qHTS assay (AID 1963587; further: nearly all actives have a fitted effect of over 30% in size)). Conditions: HTR2A-CHO cells, calcium flux fluorescence, agonist mode; series mostly up to 76.8 µM; activation: at the top concentration.
How it was run: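 Kinetic calcium-flux fluorescence (2 min, 1 sec intervals) after compound addition in agonist mode. HTR2A-CHO cells were cultured 18 h, then dye-loaded 1 h at 37 C.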
With `COc1ccc(C(=O)/C(Br)=C\C(=O)O)cc1` the “activation” value was -0.0164%. In the case of `COc1ccc(-c2cc(=S)ss2)cc1`, the “activation” value was 11.8% [at 35.6 µM]. With `c1cc(CN2CCCCC2)cc(OCCCNc2nc3ccccc3s2)c1` the “activation” value was 17.5% [at 35.6 µM]. With `O=c1[nH]c2ccccc2n1CCCN1CCN(C(c2ccccc2)c2ccccc2)CC1` the “activation” value was -2.31% [at 35.6 µM]. In the case of `COc1cc(Nc2c(C#N)cnc3cc(OCCCN4CCN(C)CC4)c(OC)cc23)c(Cl)cc1Cl`, the “activation” value was -9.62% [at 35.6 µM]. `N[C@@H](C(=O)N[C@@H]1C(=O)N2C(C(=O)O)=C(Cl)CS[C@H]12)c1ccccc1` gave an activation of -1.95% [at 7.02 µM]. In the case of `CCCC(=O)O[C@]1(C(=O)CCl)[C@@H](C)C[C@H]2[C@@H]3CCC4=CC(=O)C=C[C@]4(C)[C@@]3(F)C(=O)C[C@@]21C`, the “activation” value was 1.39% [at 35.6 µM]. `Cc1cccc(O)c1N` was tested, and the “activation” value was -5.4%. In the case of `CCN(CC)c1ccc(C(=C2C=CC(=[N+](CC)CC)C=C2)c2cc(S(=O)(=O)O)ccc2S(=O)(=O)[O-])cc1`, the “activation” value was -0.422% [at 35.6 µM]. `O=C1Cc2cc(CCN3CCN(c4nsc5ccccc45)CC3)c(Cl)cc2N1` was tested, and the “activation” value was -8.16% [at 35.6 µM]. With `O=c1cc(-c2ccc(O)cc2)oc2cc(O)cc(O)c12` the Potency was “inactive”. `CCCCCCCC/C=C/CCCCCCCC1=NCCN1CCO` was tested, and the “activation” value was -14.1%. In the case of `CC1=NN(c2cc(Cl)c(S(=O)(=O)O)cc2Cl)C(=O)C1N=Nc1ccc(S(=O)(=O)O)cc1` (stereo not given), the “activation” value was -3.34%. In the case of `CN(C)CC/C=C1\c2ccccc2Sc2ccc(Cl)cc21`, the “activation” value was 6.27% [at 35.6 µM]. With `O=C1c2ccccc2C(=O)c2c(O)c(O)cc(O)c21` the “activation” value was 0.659%. In the case of `CN1CCCC(CC2c3ccccc3Sc3ccccc32)C1` (stereo not given), the “activation” value was 14.1% [at 35.6 µM]. For `CCOc1ccc2nc3cc(N)ccc3c(N)c2c1`, the “activation” value was -0.352% [at 35.6 µM]. For `CC1=NN(c2ccc(S(=O)(=O)O)cc2)C(=O)C1N=Nc1ccccc1` (stereo not given), the “activation” value was -10.6%. In the case of `CNCC[C@@H](Oc1ccccc1C)c1ccccc1`, the “activation” value was 5.59% [at 35.6 µM]. With `COc1cc([N+](=O)[O-])ccc1N` the “activation” value was -2.53%. In the case of `Cc1c(C(=O)NN2CCCCC2)nn(-c2ccc(Cl)cc2Cl)c1-c1ccc(Cl)cc1`, the “activation” value was -2.22% [at 35.6 µM]. For `CC(C)C(OC(=O)c1ccccc1)C(C)(C)COC(=O)c1ccccc1` (stereo not given), the “activation” value was 1.86%. `CN(C)C(=O)NC1(c2ccccc2)CCN(CCC[C@]2(c3ccc(Cl)c(Cl)c3)CCCN(C(=O)c3ccccc3)C2)CC1` showed an activation of 1.46% [at 15.9 µM]. `CC(COc1ccc(C(C)(C)C)cc1)OS(=O)OCCCl` (stereo not given) was tested, and the “activation” value was -0.689%. For `c1ccc(-c2ccc(C(c3ccccc3)n3ccnc3)cc2)cc1` (stereo not given), the “activation” value was 2.46% [at 35.6 µM]. With `Cc1onc(-c2c(Cl)cccc2Cl)c1C(=O)N[C@@H]1C(=O)N2[C@@H]1SC(C)(C)[C@@H]2C(=O)O` the “activation” value was -0.429% [at 35.6 µM]. In the case of `Cc1ccc(N/N=c2\c(=O)cc/c(=N\Nc3ccc(S(=O)(=O)O)cc3)c2=O)c(C)c1`, the “activation” value was 9.69%.

Source: PubChem BioAssay (Tox21)
On the % scale 0 is the no-effect control and ±100 the full control effect.
